Test results taken from PMC4336329 (PLoS ONE, 2015).
Out of some 310,000 compounds screened, about 14,000 (4.5%) showed an effect of 50% or more. Effects have a minus sign here. Many of the other results were omitted from the sample, so strong results are more common in it than they were.

molecular target: human ether-à-go-go-related gene (hERG) potassium channel (human, UniProt Q12809); assay: primary screen, population patch clamp on CHO cells stably expressing hERG; higher = less effect of the substance
Sequence (Q12809 whole entry, looked up): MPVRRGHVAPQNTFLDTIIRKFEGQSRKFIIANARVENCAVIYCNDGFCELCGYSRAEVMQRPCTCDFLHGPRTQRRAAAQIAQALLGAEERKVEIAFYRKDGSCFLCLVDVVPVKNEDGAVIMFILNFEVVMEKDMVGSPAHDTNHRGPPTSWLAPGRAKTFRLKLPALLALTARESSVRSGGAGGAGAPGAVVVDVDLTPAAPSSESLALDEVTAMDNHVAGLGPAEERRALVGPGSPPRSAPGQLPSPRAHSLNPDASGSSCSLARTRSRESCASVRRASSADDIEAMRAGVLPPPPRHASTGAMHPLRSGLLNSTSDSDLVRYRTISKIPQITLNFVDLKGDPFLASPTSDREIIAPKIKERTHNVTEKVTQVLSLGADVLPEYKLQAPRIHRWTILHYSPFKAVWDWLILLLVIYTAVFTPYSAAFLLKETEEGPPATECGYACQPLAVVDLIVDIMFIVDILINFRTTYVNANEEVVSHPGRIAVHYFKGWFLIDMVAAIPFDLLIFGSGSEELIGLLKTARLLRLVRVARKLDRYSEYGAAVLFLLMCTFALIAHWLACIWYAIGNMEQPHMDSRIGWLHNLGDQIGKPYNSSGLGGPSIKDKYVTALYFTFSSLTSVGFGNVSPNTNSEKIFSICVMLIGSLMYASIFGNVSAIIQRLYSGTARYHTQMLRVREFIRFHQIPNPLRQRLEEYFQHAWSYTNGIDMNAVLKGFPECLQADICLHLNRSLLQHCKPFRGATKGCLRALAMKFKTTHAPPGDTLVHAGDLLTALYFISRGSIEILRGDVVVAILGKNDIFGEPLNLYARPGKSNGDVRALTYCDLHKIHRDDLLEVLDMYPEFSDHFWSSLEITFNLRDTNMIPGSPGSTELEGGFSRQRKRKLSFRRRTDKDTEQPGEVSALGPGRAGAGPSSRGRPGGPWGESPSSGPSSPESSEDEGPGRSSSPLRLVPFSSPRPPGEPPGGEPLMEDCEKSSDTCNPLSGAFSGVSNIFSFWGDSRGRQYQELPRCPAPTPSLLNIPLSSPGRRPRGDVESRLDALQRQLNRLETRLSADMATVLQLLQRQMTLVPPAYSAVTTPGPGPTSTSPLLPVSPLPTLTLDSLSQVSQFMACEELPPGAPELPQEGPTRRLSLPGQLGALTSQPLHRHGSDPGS
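Also: peak tail current of the secondary pulse compared with the same well before compound.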

Row | Compound | hERG current change (%, negative = inhibition) at 10uM
1 | Cc1ccc(/C=C/c2nnc(-c3ccc(C)cc3)o2)cc1 | 11.3%
2 | COc1ccc(F)c(-c2nc(CN3CCN(C(=O)c4ccco4)CC3)c(C)o2)c1 | -35.9%
3 | Cc1sc2nc(CSc3ccccc3)nc(N3CCOCC3)c2c1C | 2.04%
4 | Cc1nn(CC(=O)N2CCN(S(=O)(=O)c3ccccc3)CC2)c(C)c1[N+](=O)[O-] | -10%
5 | CC(NC(=O)COc1ccccc1)C(=O)NC1=NCCS1 (centres unmarked) | 0.963%
6 | CCCOc1ccc(C(O)(CCN2CCCCC2)c2ccccc2OC)cc1.Cl (centres unmarked) | -29.9%
7 | CCOC(=O)c1ccc(P(=O)(c2ccccc2)c2ccccc2)cc1 | -18.2%
8 | CN1CCC(N(C)c2nc(-c3ccccc3)nc3ccccc23)CC1 | -70.4%
9 | Cc1ccc(NC2=NCC(=O)N2Cc2ccc3c(c2)OCO3)cc1 | -5.93%
10 | CCOC(=O)c1cc(C)sc1NC(=O)CSc1nccn1C | -19.9%
11 | CCOc1ccccc1NC(=O)[C@@H](NC(=O)c1ccccc1F)C(C)C | -6.35%
12 | O=C(COc1ccccc1)Nc1cc2c3c(c1)CC(=O)N3CCC2 | -36%
13 | CCOc1ccc(OCCC(=O)N(CC)CC(=O)Nc2c(F)cccc2F)cc1 | -60.2%
14 | CC1(C)C(=O)Nc2ccccc2N1C(=O)COC(=O)Cc1c(F)cccc1Cl | -50.1%
15 | Cc1ccc(C(C)C)c(OC(=O)/C=C/c2ccccc2)c1 | 9.52%
16 | O=C(CC1SC(=Nc2ccc(OC(F)F)cc2)N(CCN2CCOCC2)C1=O)Nc1ccc(F)cc1F (centres unmarked) | -82.9%
17 | CC(=O)Nc1cc2nc(C)n(Cc3ccccc3[N+](=O)[O-])c2nc1C | 17.4%
18 | CC(=O)Nc1c(-c2ccccc2)nc2ccc(Cl)cn12 | 5.29%
19 | COc1ccc(/C=C/C(=O)N/C(=C\c2ccco2)C(=O)NCCc2nc3ccccc3[nH]2)cc1 | -72.7%
20 | Cc1cc(-c2ccc(C)c(S(=O)(=O)NCC3CCN(Cc4ccccc4F)CC3)c2)on1 | -52.8%
21 | COC(=O)c1ccc(CN2CCCC(CCC(=O)NCc3ccc(C)o3)C2)cc1 (centres unmarked) | -67.5%
22 | COc1ccc(-c2cn3c(C)c(C(=O)N4CCN(c5ccccc5F)CC4)sc3n2)cc1 | -29.8%
23 | S=c1[nH]nc(Cc2cccs2)n1-c1cccc2ccccc12 | -10.4%

Row | Compound | hERG current change (%, negative = inhibition) at 10uM
24 | S=C1NCN(Cc2cccnc2)CN1Cc1ccccc1 | 22.8%
25 | O=C(C[n+]1cccc2ccccc21)c1ccc(Br)cc1.[Br-] | -45.1%
26 | Cc1c(C(=O)NCc2cccnc2)sc2nc(-c3ccccc3)cn12 | -55.2%
27 | CCc1cccc(C)c1N(C(=O)Cn1c(CO)nc2ccccc21)C(C)COC (centres unmarked) | -5.89%
28 | OCCC1CN(C/C=C/c2ccco2)CCN1Cc1ccccc1 (centres unmarked) | -8.57%
29 | COc1ccc(CNC(=O)c2ccc(NS(=O)(=O)c3ccc4[nH]c(=O)[nH]c4c3)cc2)cc1OC | 13.3%
30 | COC(=O)c1cc(-c2ccccc2)sc1NC(=O)CN1C(=O)c2ccccc2C1=O | 15.9%
31 | O=C(N/N=C/c1ccc(O)cc1)c1cc(-c2ccccc2)nc2ccccc12 | 11.2%
32 | CN(Cc1nccn1C)C(=O)CC1C(=O)NCCN1Cc1ccc(F)cc1Cl (centres unmarked) | -68.9%
33 | Cc1cc(C)c2oc(=O)cc(CN3CCN(Cc4ccccc4)CC3)c2c1 | -33.2%
34 | Cc1oc2c(c1C(=O)N1CCOCC1)C(=O)c1ccccc1C2=O | 5.25%
35 | O=S1(=O)c2cccc3cccc(c23)N1Cc1nnc(-c2ccccc2Br)o1 | -9.83%
36 | CCOc1ccccc1CN1CCN(C2CCN(c3ccccc3F)CC2)CC1CCO (centres unmarked) | -71.6%
37 | CC1CCC(C(C)C)C(OC(=O)COC(=O)c2ccc(=O)[nH]c2)C1 (centres unmarked) | -8.28%
38 | Cl.O=C(CCN1CCOCC1)Nc1ccc(Cl)cc1 | 6.33%
39 | Cc1nn(-c2ccccc2)c(C)c1/C=N/NC(=O)CSc1nnc(-c2ccccc2)n1-c1ccc(Cl)cc1 | 5.46%
40 | Cc1cc[n+](CC(=O)c2ccccc2)c2ccccc12.[Br-] | -8.1%
41 | O=C1S/C(=C\c2ccccn2)C(=O)N1Cc1ccccc1F | 9.45%
42 | Cc1ccc(-c2c[n+](CC(=O)N3c4ccccc4Sc4ccccc43)c3n2CCC3)cc1.[Cl-] | -49.1%
43 | CCOc1ccc(N2CC(C(=O)N3CCN(C(=O)c4ccco4)CC3)CC2=O)cc1 (centres unmarked) | -63.4%
44 | Cn1cccc1/C=N\NC(=O)C1COc2ccc(C(C)(C)C)cc2O1 (centres unmarked) | -3.42%
45 | CCOP(=O)(OCC)/C(C#N)=C/c1ccc(Br)cc1 | -13.5%
46 | COc1ccc(N/C(C)=C2/C(=O)C(=O)N(CCO)C2c2ccc(Br)cc2)cc1 (centres unmarked) | -49%

Row | Compound | hERG current change (%, negative = inhibition) at 10uM
47 | Cc1cccc(N2CCN(S(=O)(=O)c3cc(-c4cc(C)no4)ccc3C)CC2C)c1 (centres unmarked) | 18.9%
48 | Cc1cc(C)cc(NC(=S)NCC2CCN(C(C)c3ccccc3)C2)c1 (centres unmarked) | -63.3%
49 | C=CCn1c(Sc2nnc(C)s2)nc2c1c(=O)[nH]c(=O)n2C | 11.2%
50 | BrC(=C\c1ccccc1)/C=N/N1CCN(Cc2ccccc2)CC1 | 4.34%
51 | Cn1cnnc1SCC(=O)NCCC(c1ccccc1)c1ccccc1 | 7.79%
52 | O=C(N/N=C/c1ccc(Cl)cc1)c1nc2ccc([N+](=O)[O-])cc2c(=O)[nH]1 | -27.3%
53 | Cc1ccc(/C=C(/C#N)c2nc(CCN3C(=O)c4ccccc4C3=O)cs2)cc1 | 21.6%
54 | O=[N+]([O-])c1cc(C(F)(F)F)ccc1Oc1cccnc1[N+](=O)[O-] | -7.06%
55 | CC(=O)c1ccc(S(=O)(=O)N2CCN(C(=O)CSc3ccc(F)cc3)CC2)cc1 | 11.7%
56 | CCCNC(=O)c1n[nH]c2c1CC(C(C)(C)CC)CC2 (centres unmarked) | 1.27%
57 | CCOC(=O)c1ccc(NC(=S)N(CCCN2CCN(C)CC2)Cc2cccs2)cc1 | -65.4%
58 | O=C1N=C(N2CCN(c3ccccc3)CC2)SC1Cc1ccccc1 (centres unmarked) | -66.4%
59 | CCN1CCN(C(=O)c2cc3c(s2)-c2c(C)cccc2OC3)CC1 | -17.8%
60 | CCCOC(=O)c1ccc(NC(=O)Oc2ccccc2)cc1 | 3.21%
61 | Cc1nc2cc(NC(=O)c3ccc([N+](=O)[O-])s3)ccc2s1 | -9.99%
62 | Cn1c(SCCOc2ccc(Cl)cc2)nnc1-c1ccncc1 | -56.3%
63 | CC(=O)c1ccc(N=Nc2c(C)[nH]n(-c3ccccc3)c2=O)cc1 | 8.59%
64 | CC1CN(C(=O)CCc2ccccc2)C(C)CN1C(=O)CCc1ccccc1 (centres unmarked) | -60.4%
65 | O=C(COc1ccc(S(=O)(=O)N2CCOCC2)cc1)Nc1ccc(Cl)c(C(F)(F)F)c1 | -13.1%
66 | O=C(COC(=O)CC1SC(N2CCCC2)=NC1=O)Nc1c(F)c(F)c(F)c(F)c1F (centres unmarked) | -12.6%
67 | Cc1ccc(S(=O)(=O)NNC(=S)Nc2ccccc2)cc1 | 3.05%
68 | CCCCN(C)C(=O)c1nc2ccccn2c1CNCCCn1ncc2ccccc21 | -55%
69 | Cc1ccc(OCC(O)CN2CCN(Cc3ccc4c(c3)OCO4)CC2)c(C)c1.Cl (centres unmarked) | -57.1%

Row | Compound | hERG current change (%, negative = inhibition) at 10uM
70 | Cc1cc(=O)oc2cc(OCCCN3C(=O)c4ccccc4C3=O)ccc12 | 10.4%
71 | Cn1nc(OCCOc2ccccc2)ccc1=O | -4.45%
72 | O=C(CN1CCOCC1)NNc1nc(-c2ccccc2)c2cc(Br)ccc2n1 | -38.7%
73 | Cn1c(N)c(C(=O)COC(=O)COc2ccc(Cl)cc2)c(=O)n(C)c1=O | -23.1%
74 | CN(C)S(=O)(=O)N1CCN(C(=O)c2ccc3c(c2)OCO3)CC1 | 10%
75 | Cn1c(=O)[nH]c(=O)c2c1nc(Br)n2CC(O)COc1ccccc1 (centres unmarked) | -0.394%
76 | CCc1c(C)nc2ncnn2c1N1CCN(S(=O)(=O)c2ccc(OC)cc2)CC1 | -36%
77 | Cc1cccc(Cn2c(=O)c3c(nc4n3CCN4Cc3ccco3)n(C)c2=O)c1 | -52.2%
78 | COc1ccccc1N1CCN(CC(O)COc2ccc3c(c2)CCC3)CC1.Cl (centres unmarked) | -74.2%
79 | O=C(Cn1nc(CNc2ccc(Cl)cc2)[n+]2c1CCCCC2)c1ccc(Cl)cc1.[Br-] | -8.17%
80 | Cc1c(C(=O)NCC(C)C)sc2nc(-c3ccc(F)cc3)cn12 | -5.46%
81 | O=[N+]([O-])c1cnn(-c2nc(-c3ccccc3)cc(C(F)(F)F)n2)c1 | 8.82%
82 | CN(CC(=O)O/N=C(\N)c1ccc([N+](=O)[O-])cc1)S(=O)(=O)c1ccc2ccccc2c1 | -12.6%
83 | Cc1cccc2c1-c1sc(C(=O)N3CCc4ccccc4C3)cc1CO2 | -2.75%
84 | CCOc1ccc(CCNC(=O)COC(=O)c2ccc(C)c([N+](=O)[O-])c2)cc1OCC | -7.57%
85 | COc1cc(/C=N/n2cnnc2)ccc1OCc1ccccc1 | 6.55%
86 | COc1cc2c(cc1OC)[C@@]13CCN4CC5=CCO[C@H]6CC(=O)N2[C@H]1[C@H]6[C@H]5C[C@H]43 | -8.03%
87 | O=C(CCc1nnc(CCCCc2ccccc2)o1)N1CCCCC1CCO (centres unmarked) | -1.73%
88 | COc1ccc(C(CC(=O)N2CCC3(CC2)OCCO3)NS(=O)(=O)c2ccc(F)cc2)cc1 (centres unmarked) | -2.22%
89 | CCN1/C(=C/C=C/c2oc3ccc(-c4ccccc4)cc3[n+]2CC)Oc2ccc(-c3ccccc3)cc21.CCOS(=O)(=O)[O-] | -2.14%
